About 83,000 compounds went through this panel and 20% of them were active in at least one assay; those are over-represented in the sample as a whole.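 Interpretation: 100, growth as untreated; towards 0, rising growth inhibition; 0, no net growth; 0 to -100, cell death. Compounds scoring below 10 were considered active.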 The source made the active and inactive calls.
Assays:
Test in all cases: NCI-60 one-dose screen, 48 h (100 = growth as untreated, 0 = no growth, -100 = all killed)
DU-145 prostate = conditions: 10 µM unless noted
K-562 leukemia = conditions: 10 µM unless noted
MALME-3M melanoma = conditions: 10 µM unless noted
MDA-MB-231 breast = conditions: 10 µM unless noted
RXF 393 renal = conditions: 10 µM unless noted
SF-268 CNS = conditions: 10 µM unless noted
SF-295 CNS = conditions: 10 µM unless noted
SF-539 CNS = conditions: 10 µM unless noted
UACC-257 melanoma = conditions: 10 µM unless noted
M14 melanoma = conditions: 10 µM unless noted
HCT-15 colon = conditions: 10 µM unless noted
HT29 colon = conditions: 10 µM unless noted
SNB-75 CNS = conditions: 10 µM unless noted
U251 CNS = conditions: 10 µM unless noted
PC-3 prostate = conditions: 10 µM unless noted
SK-MEL-5 melanoma = conditions: 10 µM unless noted
UACC-62 melanoma = conditions: 10 µM unless noted
SK-MEL-28 melanoma = conditions: 10 µM unless noted
LOX IMVI melanoma = conditions: 10 µM

Measured: growth

CC(C)Sc1nc(NCCc2c[nH]c3ccccc23)c(C#N)c(-c2ccc(F)cc2)n1
active: K-562 leukemia 9.31% | RXF 393 renal -3.65% | HCT-15 colon 5.84% | HT29 colon -6.22%
inactive: DU-145 prostate 40.6% | MALME-3M melanoma 80.6% | MDA-MB-231 breast 11.2% | SF-268 CNS 45.1% | SF-295 CNS 49.4% | SF-539 CNS 40.1% | UACC-257 melanoma 90.2% | M14 melanoma 46.8% | SNB-75 CNS 73% | U251 CNS 20.7% | PC-3 prostate 15% | SK-MEL-5 melanoma 24.1% | UACC-62 melanoma 58.8% | SK-MEL-28 melanoma 71.1%

CCCCCCCCc1ccc(C(=O)Nc2cccc(P(=O)(O)O)c2)cc1
inactive: DU-145 prostate 107% | K-562 leukemia 97.6% | MALME-3M melanoma 106% | MDA-MB-231 breast 116% | RXF 393 renal 129% | SF-268 CNS 107% | SF-295 CNS 96.5% | SF-539 CNS 97.4% | UACC-257 melanoma 97.1% | M14 melanoma 96.2% | HCT-15 colon 100% | HT29 colon 114% | SNB-75 CNS 99.9% | U251 CNS 108% | PC-3 prostate 92.9% | SK-MEL-5 melanoma 97.7% | LOX IMVI melanoma 103% | SK-MEL-28 melanoma 107%

COc1ccc(-c2nc(SC(C)C)nc(NCCc3c[nH]c4ccccc34)c2C#N)cc1
inactive: DU-145 prostate 54% | K-562 leukemia 14.5% | MALME-3M melanoma 78.8% | MDA-MB-231 breast 26.6% | SF-268 CNS 49.8% | SF-295 CNS 33.6% | SF-539 CNS 42.7% | UACC-257 melanoma 82.5% | M14 melanoma 55.7% | HCT-15 colon 15.3% | SNB-75 CNS 65.6% | U251 CNS 27.1% | PC-3 prostate 11.7% | UACC-62 melanoma 73.6% | LOX IMVI melanoma 21.2% | SK-MEL-28 melanoma 69.7%
active: RXF 393 renal -20.3% | HT29 colon 8.23% | SK-MEL-5 melanoma 5.52%

COc1cc2c(c(OC)c1OC)C(=O)CC(c1cccc(NC(=O)c3cccc([N+](=O)[O-])c3)c1)O2 (stereo unspecified)
active: SK-MEL-5 melanoma -6.2%
inactive: DU-145 prostate 26.9% | K-562 leukemia 25.7% | MALME-3M melanoma 33.5% | MDA-MB-231 breast 24.2% | RXF 393 renal 43.6% | SF-268 CNS 38.4% | SF-295 CNS 44.6% | SF-539 CNS 48.7% | UACC-257 melanoma 44.1% | M14 melanoma 37.2% | HCT-15 colon 16.9% | HT29 colon 34.7% | SNB-75 CNS 38.1% | U251 CNS 49.1% | PC-3 prostate 18.6% | UACC-62 melanoma 13.4% | SK-MEL-28 melanoma 41.7%

COc1ccc(/C=C/c2nc3ccccc3n3c(-c4ccc(Cl)cc4)nnc23)cc1
inactive: DU-145 prostate 98.5% | K-562 leukemia 72.4% | MALME-3M melanoma 104% | MDA-MB-231 breast 91.7% | RXF 393 renal 100% | SF-268 CNS 79.4% | SF-295 CNS 123% | SF-539 CNS 90.8% | UACC-257 melanoma 102% | M14 melanoma 102% | HCT-15 colon 93.3% | HT29 colon 102% | SNB-75 CNS 61.2% | U251 CNS 87.5% | PC-3 prostate 77.1% | SK-MEL-5 melanoma 98.6% | UACC-62 melanoma 81.3% | LOX IMVI melanoma 88.5% | SK-MEL-28 melanoma 104%

O=C1NC(=O)c2c1c1c3cc(Br)ccc3[nH]c1c1oc3ccc(F)cc3c21
active: DU-145 prostate -31.5% | K-562 leukemia 4.29% | MALME-3M melanoma -31.1% | MDA-MB-231 breast -25.3% | RXF 393 renal -47.7% | SF-268 CNS -22.6% | SF-295 CNS -64.3% | SF-539 CNS -68.5% | SNB-75 CNS -11.6% | U251 CNS -55.5% | PC-3 prostate -66% | SK-MEL-5 melanoma 2.9% | UACC-62 melanoma 0.264% | SK-MEL-28 melanoma -20.7%
inactive: UACC-257 melanoma 48.4% | M14 melanoma 20% | HCT-15 colon 21.5% | HT29 colon 36.4%

Cc1ccc(C(=O)CSc2nc3ccc(C)cc3c(=O)n2-c2ccc(F)cc2)cc1
inactive: DU-145 prostate 80.9% | K-562 leukemia 92.7% | MALME-3M melanoma 79.6% | MDA-MB-231 breast 21.3% | RXF 393 renal 30.5% | SF-268 CNS 45.5% | SF-295 CNS 28% | SF-539 CNS 40.2% | UACC-257 melanoma 85.9% | M14 melanoma 79.7% | HCT-15 colon 84.6% | HT29 colon 72.5% | U251 CNS 28.7% | PC-3 prostate 74% | SK-MEL-5 melanoma 72% | UACC-62 melanoma 86.1% | SK-MEL-28 melanoma 88.1%
active: SNB-75 CNS 7.91%

CCCSc1nc(NCCc2c[nH]c3ccccc23)c(C#N)c(-c2ccc(F)cc2)n1
inactive: DU-145 prostate 63.7% | K-562 leukemia 27.7% | MALME-3M melanoma 75.4% | MDA-MB-231 breast 29.2% | RXF 393 renal 24.8% | SF-268 CNS 53.8% | SF-295 CNS 41.2% | SF-539 CNS 44.7% | UACC-257 melanoma 74.6% | M14 melanoma 75.5% | HCT-15 colon 18.8% | HT29 colon 15.6% | SNB-75 CNS 85.7% | U251 CNS 28.2% | PC-3 prostate 23.8% | SK-MEL-5 melanoma 13.1% | UACC-62 melanoma 54.6% | SK-MEL-28 melanoma 63.3%

— PubChem BioAssay (NCI)
